Results taken from PubChem BioAssay (NCI).
Compounds without any hit were thinned out: in the full panel of roughly 83,000, 20% have a hit.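 Method: cells in 96-well plates; compound added at one concentration; 48 h incubation; percent growth measured; values under 10 scored active.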 Calls of active or inactive are those of the source.

Key:
Assay in all cases: NCI-60 one-dose screen, 48 h (100 = growth as untreated, 0 = no growth, -100 = all killed)
Details in all cases: 10 µM unless noted
[1] = system: SR leukemia
[2] = system: RPMI-8226 leukemia
[3] = system: OVCAR-8 ovarian
[4] = system: OVCAR-5 ovarian
[5] = system: OVCAR-4 ovarian
[6] = system: SK-OV-3 ovarian
[7] = system: IGROV1 ovarian
[8] = system: OVCAR-3 ovarian
[9] = system: HS 578T breast
[10] = system: NCI/ADR-RES ovarian
[11] = system: T-47D breast
[12] = system: BT-549 breast
[13] = system: MDA-MB-435 melanoma
[14] = system: SW-620 colon
[15] = system: MCF7 breast
[16] = system: HCT-116 colon
[17] = system: HCC-2998 colon
[18] = system: KM12 colon
[19] = system: MDA-MB-468 breast

Measured: growth

C#CCOc1cc(N(CC)CC)ccc1C(C(=O)NC(C)(C)C)N(C(=O)C1CCc2cc(F)ccc2O1)c1ccc(F)c(Cl)c1 (stereo unspecified)
inactive: [1] 35% | [2] 38.3% | [3] 69% | [4] 82.7% | [5] 57.8% | [6] 73.1% | [7] 70.5% | [8] 57.7% | [9] 75.2% | [10] 72.9% | [11] 42.3% | [12] 61.9% | [13] 65.7% | [14] 74.3% | [15] 30.5% | [16] 38.2% | [17] 92% | [18] 57.5% | [19] 37.6%

CCS(=O)(=O)N1CCCC(C(=O)Nc2nc3ccc(NC(=O)c4ccc(F)c(OC)c4F)cc3s2)C1 (stereo unspecified)
inactive: [1] 27.8% | [2] 30.4% | [3] 57.7% | [4] 101% | [5] 39.4% | [6] 70.2% | [7] 80.9% | [8] 62.3% | [9] 47.6% | [10] 52% | [12] 13.2% | [13] 53.8% | [14] 88.7% | [15] 30.1% | [16] 41% | [17] 86.9% | [18] 61.6%
active: [11] 7.96% | [19] 7.13%

CN(C)CCOc1ccc(C(=O)C2[C@H](c3ccc(Cl)cc3)[C@@H](c3ccccc3)NC23C(=O)Nc2ccccc23)cc1 (stereo partly specified)
inactive: [2] 49.7% | [3] 88.1% | [4] 85.8% | [5] 70.6% | [6] 121% | [7] 80.2% | [8] 73.2% | [9] 77.4% | [10] 86.4% | [11] 67.9% | [12] 81.8% | [13] 44.6% | [16] 22% | [18] 33.4%
active: [1] -18% | [14] -57.7% | [15] -20.8% | [17] -59.9% | [19] -26%

C#CCOc1ccc(/C=N/Nc2nc(-c3ccc(Cl)cc3)cs2)cc1OC
inactive: [1] 22.2% | [2] 38.5% | [3] 51.7% | [4] 86.9% | [5] 54.2% | [6] 88.2% | [7] 88.1% | [8] 69.1% | [9] 81.1% | [10] 46% | [11] 18.5% | [12] 36% | [13] 44.1% | [14] 82.2% | [15] 21.8% | [16] 48.1% | [17] 90.3% | [18] 61.8% | [19] 42.1%

C=C1CCC2C3(C)COC(c4cccc(F)c4)OC3CCC2(C)C1C/C=C1/C(=O)OCC1O (stereo unspecified)
active: [1] 9.74% | [3] -52.2% | [5] -0.215% | [7] -24% | [8] -71.8% | [10] -18% | [11] -5.25% | [12] -82.2% | [13] -10.3% | [14] -63% | [15] -7.05% | [16] -73.8% | [17] -51% | [18] -27.8% | [19] -35.2%
inactive: [2] 10.5% | [4] 22.1% | [6] 60.5% | [9] 15.9%

COc1ccc(C2=NN(C(C)=O)C(c3ccc(OCc4ccc(Cl)cc4)c(OC)c3)C2)cc1OC (stereo unspecified)
inactive: [1] 52.4% | [2] 37% | [3] 43.5% | [4] 79.8% | [5] 29.4% | [6] 84.9% | [7] 49% | [8] 41.4% | [9] 56.3% | [10] 56.1% | [11] 10.2% | [12] 33.8% | [13] 43% | [14] 61.2% | [15] 20.1% | [16] 35.3% | [17] 83.4% | [18] 39% | [19] 31.1%

CC(=O)Nc1ccc(-c2nc3cc(-c4ccc(O)cc4)ccc3n2C)cc1
inactive: [1] 23.1% | [2] 41.3% | [3] 54.8% | [4] 74.2% | [5] 54.5% | [6] 94.5% | [7] 34.8% | [8] 49% | [9] 66.1% | [10] 55.3% | [11] 50.8% | [12] 65.6% | [13] 50.2% | [14] 66% | [15] 24.7% | [16] 29% | [17] 58.9% | [18] 57.8% | [19] 58.3%

O=C(/C=C/Nc1ccc2oc(=O)ccc2c1)c1cc2cc(Br)ccc2oc1=O
inactive: [1] 99.2% | [2] 103% | [3] 104% | [4] 108% | [5] 102% | [6] 99.8% | [7] 105% | [8] 122% | [9] 92.6% | [10] 109% | [11] 94.4% | [12] 87.9% | [13] 103% | [14] 105% | [16] 101% | [17] 113% | [18] 111% | [19] 98.9%

O=C(Nc1cccc(-n2cnc3cc(-c4ccc(O)cc4)ccc32)c1)C1CC1
active: [8] -2.16% | [9] 9.4% | [13] -4.17% | [16] 9.12% | [18] 0.14%
inactive: [1] 21.6% | [2] 25.5% | [3] 17.9% | [4] 41.2% | [5] 49.6% | [6] 35.5% | [7] 28.2% | [10] 24.8% | [11] 30.6% | [12] 30.8% | [14] 38.2% | [15] 24.9% | [17] 28.4% | [19] 21%

C=C1CC[C@@H]2[C@]3(C)COC(c4cn[nH]c4-c4ccc(Br)cc4)O[C@@H]3CC[C@@]2(C)[C@@H]1C/C=C1/C(=O)OCC1O (stereo partly specified)
inactive: [9] 19.1% | [11] 12.2%
active: [1] 3.62% | [2] 3.94% | [3] -9.48% | [4] -75.9% | [5] 8.76% | [6] -31.8% | [7] -44.9% | [8] -78.9% | [10] -40% | [12] -96.6% | [13] -64.4% | [14] -70.5% | [16] -93.5% | [17] -98% | [18] -64.3% | [19] -85.9%

Brc1ccc(N/N=C/c2c[nH]c3ccc(Br)cc23)nc1
active: [1] -26.2% | [2] -17.2% | [3] 3.48% | [4] -25.8% | [6] -12.7% | [7] -25.6% | [8] -2.41% | [9] -17.2% | [10] -24.5% | [11] 1.46% | [12] -22.6% | [13] -25% | [14] -71.3% | [16] -72.9% | [17] -94% | [18] -57% | [19] -63.5%
inactive: [5] 19.6%

O=c1[nH]c(=O)c2c(-c3cc4ccccc4oc3=O)ccnc2[nH]1
inactive: [1] 71.8% | [2] 95% | [3] 61.6% | [4] 111% | [5] 88.3% | [6] 71.2% | [7] 79.4% | [8] 98.9% | [9] 70.4% | [10] 86.9% | [11] 74.2% | [12] 70.2% | [13] 101% | [14] 98.9% | [16] 88.3% | [17] 98.8% | [18] 95.4% | [19] 57.9%

COc1c(F)ccc(C(=O)Nc2ccc3nc(NC(=O)C4CCCN(S(=O)(=O)c5ccc(C#N)cc5)C4)sc3c2)c1F (stereo unspecified)
inactive: [1] 74.4% | [2] 70.1% | [3] 111% | [4] 103% | [5] 86.3% | [6] 103% | [7] 97.1% | [8] 102% | [9] 79.1% | [10] 96.1% | [11] 61.9% | [12] 75.8% | [13] 105% | [14] 102% | [16] 74% | [17] 119% | [18] 96.3% | [19] 86.2%

COc1ccc(-c2ccc(SCC(=O)NCCc3ccc(S(N)(=O)=O)cc3)nn2)cc1
inactive: [1] 63.9% | [2] 49.6% | [3] 88.8% | [4] 102% | [5] 77.2% | [6] 71.1% | [7] 82% | [8] 121% | [9] 89.8% | [10] 100% | [11] 51% | [12] 60.5% | [13] 92.2% | [14] 103% | [16] 70.4% | [17] 94.9% | [18] 96.3% | [19] 33.9%

Cn1cc(-c2cc(N)n3nc(-c4cn(C)c5ncccc45)cc3n2)c2cccnc21
inactive: [1] 51.1% | [2] 54.3% | [3] 61.3% | [4] 92.8% | [5] 71.4% | [6] 99.8% | [7] 98% | [8] 96.7% | [9] 89.2% | [10] 68.6% | [11] 89% | [12] 62.5% | [13] 92.9% | [14] 71.7% | [16] 62.7% | [18] 87.8% | [19] 45%
active: [17] -55.5%

O=C(Cn1c(/C=C/c2ccccc2)nc2ccccc2c1=O)Nc1ccccc1
inactive: [1] 80.3% | [2] 90.2% | [3] 44.4% | [4] 96.1% | [6] 61.4% | [7] 107% | [8] 78.3% | [9] 82.5% | [10] 57.9% | [12] 91.3% | [13] 105% | [14] 75.9% | [16] 44.6% | [17] 95.2% | [18] 101% | [19] 61.8%
active: [5] -0.268% | [11] -11.3%
